TIM10 inh = TIM10 yeast growth inhibition; S. cerevisiae TIM10 strain growth, BacTiter-Glo luminescence, 24 h; inhibition, % at 10 µM; 1.4% of 330,000 active;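 active means inhibition of 40% or more at the single tested concentration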;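 further: wild-type TIM10 isogenic control strain grown at permissive 25 °C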
Mdm2 MdmX PPI = disrupts the human Mdm2-MdmX interaction | O15151+Q00987 | SaOS-2 split-luciferase Mdm2/MdmX complementation, luminescence | inhibition, % at 8 µM | 3% of 330,000 active;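 active means inhibition of at least 50% at 8 µM in the primary screen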
MPTP block = permeability transition pore inhibition; 1.4% of 360,000 active; isolated mouse mitochondria, Ca2+ swelling absorbance, 30 min; inhibition, % at 10 µM;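 active means inhibition of 50% or more, scaled per plate between neutral and stimulator controls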;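 further: 0% = DMSO wells given calcium and 100% = 1 mM EGTA wells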
tim10-1 inh = tim10-1 yeast growth inhibition; 2.2% of 330,000 active; inhibition, % at 20 µM; S. cerevisiae tim10-1 ts strain growth, BacTiter-Glo, 24 h;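 active means inhibition of at least 40%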;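 further: mutant grown at 25 °C; 0% = DMSO wells with yeast and 100% = wells holding no yeast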
tim23-1 inh = inhibits growth of tim23-1 mutant yeast; S. cerevisiae tim23-1 growth, BacTiter-Glo luminescence, 24 h; inhibition, % at 20 µM; 1.3% of 330,000 active; AID 463212;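 active means growth inhibition of the mutant yeast at or above 50%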;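 further: temperature-sensitive mutant grown at 25 °C; plate controls were DMSO-treated mutant yeast for no effect and medium wells lacking yeast for full effect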
tim10-1 conf = tim10-1 yeast growth inhibition, confirmed. AID 463213. shares compounds with tim10-1 inh. inhibition, % at 20 µM. 56% of 7,400 active. S. cerevisiae tim10-1 ts strain growth, BacTiter-Glo, 24 h;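 active means inhibition of yeast growth at or above a set limit in either of two repeat tests at 20 µM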;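 further: tim10-1 mutant grown at permissive 25 °C to find synthetic lethal compounds; 0% = DMSO yeast wells and 100% = medium wells without yeast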
* = called active by the depositor; . = no result given. Shown are actives, neighbours in structure and some others; about 6.3% of the full set was active somewhere.

SMILES	TIM10 inh	Mdm2 MdmX PPI	MPTP block	tim10-1 inh	tim23-1 inh	tim10-1 conf
O=C(CSc1nc2nc3c(cc2c(=O)n1-c1ccccc1)CCCC3)Nc1cccc2ccccc12	1	5	3	43*	12	9
COCCCNC(=O)C[C@H]1C[C@H](C(=O)N(C(C)C)C(C)C)[C@@]2(C)c3[nH]c4cc(CCC(=O)N(C)C)ccc4c3CCN2C1=O	-1	19	1	17	29	.
CN(Cc1cn(Cc2cccc(Cl)c2)nn1)C1CN(Cc2cn(Cc3cccc(Cl)c3)nn2)S(=O)(=O)C1 (stereo unspecified)	.	.	0	.	.	.
Cc1ccc(C(=O)ONc2ccc(N=NC(=O)c3ccccc3O)cc2)cc1	19	-10	0	43*	26	2
Cc1ccnc(N2C(=O)c3ccccc3C2=O)c1	9	-17	2	5	13	.
CC1(C(=O)NS(=O)(=O)c2ccc(C#N)cc2)CCN1C(=O)C1(c2ccccc2)CC1 (stereo unspecified)	.	.	0	.	.	.
CCCC(=O)Nc1cc(C)c(NC(=O)C23CC4CC(CC(C4)C2)C3)cn1	36	-5	1	42*	24	32*
N#C/C(=C\c1c[nH]c2ccc(Br)cc12)c1ccccn1	19	49	1	48*	47	35*
CC1=C(C(=O)N(C)C)CC(CC(=O)NC2CCCCC2)C(=O)N1Cc1ccc(F)cc1 (stereo unspecified)	.	.	2	.	.	.
CN(C(=S)NC(=O)c1ccccc1)C1CCCCC1	22	29	0	21	20	.
Cc1cccc(NCCC(=O)c2ccc([N+](=O)[O-])cc2)c1C	23	-15	1	40*	22	38*
O=C(NC1CCCCC1)C(c1ccc(-c2ccccc2)cc1)n1c(=O)c(-c2ccco2)nc2ccccc21 (stereo unspecified)	.	.	-2	.	.	.
N#CC1C(=O)NC(=O)C(C#N)C12CCCC(C(F)(F)F)C2 (stereo unspecified)	.	.	0	.	.	.
CCOC(=O)c1c(OCC)[nH]c2c1cc(O)c1ccccc12	37	8	2	43*	41	41*
C(=C\c1ccc2ccccc2n1)/c1ccccc1	-2	-84	1	-8	25	.
COc1ccc(OCc2cc(C(=O)N3CCN(C4CCCC4)CC3)no2)c(Cl)c1	22	-54	1	43*	27	33*
CCCCCCC(=O)OCC(=O)c1ccc2c(c1)NC(=O)CO2	3	-16	0	40*	30	28
CCCOc1ccccc1N/C(N)=N/c1nc(C)cc(C)n1	7	35	2	11	-3	.
Nc1nc2c(ncn2[C@@H]2O[C@H](CNC(=O)[C@H](N)Cc3ccccc3)[C@@H](O)[C@H]2O)c(=O)[nH]1	.	.	0	.	.	.
Cn1c(=O)n(C/C=C/c2ccccc2)c(=O)c2c1nc1n2CCCN1c1ccc(F)cc1	32	14	9	46*	34	24
C[C@H]1CN([C@@H](C)CO)C(=O)CCCn2cc(nn2)CO[C@@H]1CN(C)C(=O)CCC(F)(F)F	.	.	1	.	.	.
O=C(NCc1ccc2c(c1)OCO2)NC12CC3CC(CC(C3)C1)C2	31	-26	0	41*	43	30*
COc1cccc2cc(-c3ccnc(N)n3)oc12	17	-2	1	3	-1	.
COc1cccc(-c2nn3c(-c4cccc(C)c4)nnc3s2)c1	19	-31	0	44*	28	25
CC(C)(C)C(=O)N1CCN(c2nc3ccccc3s2)CC1	2	-12	0	47*	25	-9
SMILES	TIM10 inh	Mdm2 MdmX PPI	MPTP block	tim10-1 inh	tim23-1 inh	tim10-1 conf
COc1ccc(C(=O)O/N=C(\N)c2ccncc2)cc1OC	4	25	-2	-12	0	.
Cc1ccc(-n2cccc2/C=C2\C(=N)N3N=C(C(C)C)SC3=NC2=O)cc1	20	0	12	42*	46	26
N#CCSc1nc2c(c(C3CC=CCC3)c1C#N)CCC2 (stereo unspecified)	6	21	4	47*	31	35*
CC(C)(C)C1C=C(Sc2ccccc2)C(=O)O1 (stereo unspecified)	10	-12	1	44*	45	35*
O=c1oc2ccccc2c(NCc2ccccc2)c1[N+](=O)[O-]	9	0	4	-9	26	.
COc1ccc(-c2ccc(C(=O)NCc3ccc(F)c(F)c3)c3occc23)c(C)c1	.	.	1	.	.	.
Cc1cc2ncn(/N=C/c3ccc(-c4ccccc4)o3)c2cc1C	30	-3	3	47*	-10	17

Source: PubChem BioAssay
